The values below come from article PMC4242493, “Sequence specificity incompletely defines the genome-wide occupancy of Myc”.

Whole data set: some 33,000 sequences, median “normalized occupancy” near 0.075, cut for the highest 2% near 0.095. The sample holds the highest values, similar sequences and a random draw of the others, so the mix is not that of the screen.

Sequence of MaxL homodimer (P61244 whole entry): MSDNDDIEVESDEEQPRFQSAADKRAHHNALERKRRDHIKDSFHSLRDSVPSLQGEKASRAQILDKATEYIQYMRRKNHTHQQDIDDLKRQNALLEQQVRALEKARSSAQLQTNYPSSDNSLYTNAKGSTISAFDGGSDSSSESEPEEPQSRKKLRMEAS

The experiment concerns the target MaxL homodimer (Homo sapiens, UniProt P61244 1-160). Kind of experiment: universal protein-binding microarray (PBM); PBS-based mixture, 10 nM His-tagged protein dimer, 2% milk, 200 ng/uL BSA, 50 ng/uL salmon testes DNA, 0.02% TX-100; detection with Alexa 488 anti-His antibody;; high values mean tight binding. The note with it: protein: recombinant; tags: C-terminal His-tag (pET21a); chain copies: 2; dsDNA, one strand shown. An outline of the steps: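 Arrays of the 'all 10-mer' universal design (Agilent 4 x 44 K) were exposed to 10 nM His-tagged protein dimer, stained with 10 ng/μL fluorophore-conjugated anti-His antibody and read on a GenePix 4400A to give a fluorescence intensity for each 8-mer. Binding occupancy is each intensity divided by the highest-ranked intensity.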
On to CCCACGTC, for which the binding signal turned out to be 0.0804 normalized occupancy.
In the case of CAAATGTG, the binding signal turned out to be 0.0879 normalized occupancy.
As for CATGACCG, the binding signal was 0.0795 normalized occupancy.
In the case of ACGGATGC, the binding signal came to 0.0722 normalized occupancy.
The value for CGACGTGC was 0.083 normalized occupancy.
With AGCACGAG the figure was 0.0964 normalized occupancy.
The value for ACGTGCAC was 0.113 normalized occupancy; that for AAGTAGGA was 0.0726 normalized occupancy; that for ATCATGCG was 0.105 normalized occupancy.
Turning to CCGTGTGA, the binding signal stood at 0.0836 normalized occupancy.
In the case of ACATGGGA, the binding signal is 0.0901 normalized occupancy.
As to ACCTCATA, the binding signal came to 0.0788 normalized occupancy.
In the case of ACCACGGC, the binding signal turned out to be 0.0743 normalized occupancy.
GATGATTA: the binding signal is 0.0816 normalized occupancy.
CGTGCTGA: the binding signal came to 0.095 normalized occupancy.
Take AGTTCTAC: the binding signal was determined as 0.0751 normalized occupancy.
GCGCGTGA: the binding signal is 0.106 normalized occupancy.
The value for CACGGGGG was 0.101 normalized occupancy.
Regarding CATGGCTA, the binding signal is 0.0864 normalized occupancy.
In the case of CACCATGG, the binding signal is 0.0885 normalized occupancy.
With ACATGAAC, the binding signal worked out at 0.0866 normalized occupancy.
Turning to CCAATCTA, the binding signal turned out to be 0.073 normalized occupancy.
As to CCAATGCG, the binding signal turned out to be 0.0793 normalized occupancy.
As to ATTTTCTA, the binding signal came to 0.0856 normalized occupancy.
For ACACGAAT, the binding signal came out at 0.0776 normalized occupancy.
For the sequence AACGCGGC, the binding signal came out at 0.0757 normalized occupancy.
Regarding AAGGTGCG, the binding signal is 0.077 normalized occupancy.
As to AACGTGGA, the binding signal was 0.115 normalized occupancy.
As for CCTCGTGA, the binding signal was 0.125 normalized occupancy.
Take ACCTCGTC: the binding signal amounted to 0.0738 normalized occupancy.
The value for ACATGCGT was 0.127 normalized occupancy; that for CAAGCATC was 0.0744 normalized occupancy; that for GCGCACTA was 0.0726 normalized occupancy.
With CAAGTGTG, the binding signal is 0.086 normalized occupancy.
With AGCATCCT the figure was 0.0767 normalized occupancy; with GGGGAACA, 0.081 normalized occupancy; with ACCGTGGC, 0.0752 normalized occupancy.
With CAAATGCC, the binding signal is 0.0743 normalized occupancy.
Turning to GGTACGAC, the binding signal is 0.0721 normalized occupancy.
As to CCATGATC, the binding signal stood at 0.0848 normalized occupancy.
On to CGTGCGTA, for which the binding signal amounted to 0.0916 normalized occupancy.
Consider GGGTGGAC, for which the binding signal came to 0.0796 normalized occupancy.
With AAACAAAG the figure was 0.0763 normalized occupancy; with CGATTAAG, 0.0743 normalized occupancy.
For the sequence GCACGTGA, the binding signal was 0.36 normalized occupancy.
For AGATGTAC, the binding signal worked out at 0.0766 normalized occupancy.
On to AGCGTGCC, for which the binding signal stood at 0.0969 normalized occupancy.
For AGTGTTAC, the binding signal stood at 0.0737 normalized occupancy.
CCATGGAC: the binding signal was 0.0837 normalized occupancy.
With AACAATGC the figure was 0.0816 normalized occupancy; with ATACTGGC, 0.0812 normalized occupancy.
For AAGTTAGA, the binding signal was determined as 0.0733 normalized occupancy.
For AATGGGAA, the binding signal is 0.0775 normalized occupancy.
As for CTTCTTTA, the binding signal was 0.075 normalized occupancy.
CAGCATGC: the binding signal was determined as 0.126 normalized occupancy.
Take ACGTGTGG: the binding signal was found to be 0.104 normalized occupancy.
As to CTCCACGC, the binding signal was 0.101 normalized occupancy.
Turning to ACATCCCG, the binding signal was found to be 0.0795 normalized occupancy.
Consider ACCCACGG, for which the binding signal came to 0.0796 normalized occupancy.
For ACGCATGA, the binding signal came out at 0.102 normalized occupancy.
As to AACGCGAA, the binding signal came out at 0.0761 normalized occupancy.
With CCCGTAAA, the binding signal came to 0.0752 normalized occupancy.
Consider ATAAGCTG, for which the binding signal turned out to be 0.0801 normalized occupancy.
Take CAGTACTA: the binding signal was found to be 0.0775 normalized occupancy.
With CCGTGCCC, the binding signal came to 0.0733 normalized occupancy.
With CGTGATCC, the binding signal came out at 0.0811 normalized occupancy.
Take CGCGCTTC: the binding signal came to 0.0753 normalized occupancy.
Consider AAACAACG, for which the binding signal amounted to 0.079 normalized occupancy.
Regarding CATGAGAG, the binding signal turned out to be 0.0941 normalized occupancy.
In the case of GGCGTCGA, the binding signal turned out to be 0.0725 normalized occupancy.
As to ACACATTA, the binding signal was found to be 0.0926 normalized occupancy.
With TAAATAAA the figure was 0.0766 normalized occupancy; with AGGCATAG, 0.0784 normalized occupancy.
The value for ACCACGAG was 0.115 normalized occupancy; that for ACCAAGGC was 0.0726 normalized occupancy; that for ATGTATTC was 0.0814 normalized occupancy.
Take TACCTTGA: the binding signal amounted to 0.0849 normalized occupancy.
With CCACGTAG, the binding signal was found to be 0.0817 normalized occupancy.
On to GGAGAACA, for which the binding signal came out at 0.0748 normalized occupancy.
AACGTGCA: the binding signal turned out to be 0.109 normalized occupancy.
For the sequence ATATGTTC, the binding signal was 0.0831 normalized occupancy.
Consider GAACGCTA, for which the binding signal stood at 0.0771 normalized occupancy.
With AATCACTA the figure was 0.0729 normalized occupancy.
As to ACGCATTG, the binding signal is 0.0891 normalized occupancy.
As for CCGTGTCG, the binding signal came to 0.075 normalized occupancy.
With GTATGTTA the figure was 0.0849 normalized occupancy; with CCGTTTGA, 0.0729 normalized occupancy.
For AGGGAGCA, the binding signal came out at 0.0728 normalized occupancy.
As to AAGCATTA, the binding signal was 0.082 normalized occupancy.
The value for AACGTGAG was 0.0854 normalized occupancy; that for GTTGAGAA was 0.076 normalized occupancy; that for TCACGAAA was 0.0755 normalized occupancy.
Take CATGTATC: the binding signal was 0.0975 normalized occupancy.
For the sequence CGGCGTGC, the binding signal was 0.0923 normalized occupancy.
As to CAGCGTGC, the binding signal worked out at 0.118 normalized occupancy.
In the case of CCGTGCAG, the binding signal turned out to be 0.0778 normalized occupancy.
On to TAGAACAA, for which the binding signal was 0.0771 normalized occupancy.
Take GCGTGTAC: the binding signal worked out at 0.1 normalized occupancy.
Regarding CACGCGGG, the binding signal amounted to 0.145 normalized occupancy.
In the case of GCGTGAGC, the binding signal was 0.091 normalized occupancy.
Turning to GAACATGC, the binding signal turned out to be 0.089 normalized occupancy.
As to CTAGAATA, the binding signal was 0.0796 normalized occupancy.
As for AACATCTC, the binding signal was determined as 0.0748 normalized occupancy.
On to CGATATGC, for which the binding signal amounted to 0.0806 normalized occupancy.
For TACTTATA, the binding signal came out at 0.0836 normalized occupancy.
CACGCCCA: the binding signal came out at 0.0892 normalized occupancy.
With GAATTACC, the binding signal stood at 0.072 normalized occupancy.
For AGTGCCTC, the binding signal is 0.0729 normalized occupancy.
Turning to AGACAGAA, the binding signal was 0.0751 normalized occupancy.
